In the supplement of paper PMC10849652:
Of roughly 8,800 targets only a part is listed; those with a hit were picked by preference. About 0.5% of all pairs of compound and target were hits.

Compound: COC(=O)N[C@@H](C)CNc1nccc(-c2cn(C(C)C)nc2-c2cc(Cl)cc(NS(C)(=O)=O)c2F)n1 [encorafenib]
Experiment: log2 fold change, soluble protein after heating vs DMSO (PISA); higher = thermal stabilisation; K562 lysate, 10 uM; active = over 0.2 and 3.5 SD of the protein, either way, in both replicates (recomputed)
How it was run: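 Values give the log-two fold change in thermal stability against solvent controls, from duplicates. Crude K562 extract at 1 mg/mL protein, made by dounce homogenisation in PBS pH 7.4 with 1 mM MgCl2, was treated with 10 μM compound for 30 min. After 3 min heating across 48°C-58°C, aliquots were pooled, adjusted to 0.5% NP-40 at 4°C and centrifuged at 21,000xg for 90 min. The supernatant was measured by TMTpro 16plex LC-MS/MS with channel sums equalised.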

UniProt Q13948, sequence (Q13948 whole entry, looked up): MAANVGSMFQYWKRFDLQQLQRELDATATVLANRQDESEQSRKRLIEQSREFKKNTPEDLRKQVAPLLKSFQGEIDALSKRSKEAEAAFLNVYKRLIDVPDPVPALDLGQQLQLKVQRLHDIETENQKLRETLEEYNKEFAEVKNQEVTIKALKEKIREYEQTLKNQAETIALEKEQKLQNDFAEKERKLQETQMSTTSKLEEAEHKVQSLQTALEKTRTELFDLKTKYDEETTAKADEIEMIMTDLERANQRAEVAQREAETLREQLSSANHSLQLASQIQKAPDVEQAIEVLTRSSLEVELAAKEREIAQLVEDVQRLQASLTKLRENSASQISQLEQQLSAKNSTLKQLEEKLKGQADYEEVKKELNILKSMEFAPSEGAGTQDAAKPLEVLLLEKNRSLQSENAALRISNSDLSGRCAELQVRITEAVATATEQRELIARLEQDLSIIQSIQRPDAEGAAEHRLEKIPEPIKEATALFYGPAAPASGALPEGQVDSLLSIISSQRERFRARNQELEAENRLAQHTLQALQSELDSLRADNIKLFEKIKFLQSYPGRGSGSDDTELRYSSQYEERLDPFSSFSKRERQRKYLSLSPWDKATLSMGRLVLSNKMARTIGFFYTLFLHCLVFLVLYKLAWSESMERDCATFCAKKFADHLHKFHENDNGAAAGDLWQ
UniProt Q8NI60, sequence (Q8NI60 whole entry, looked up): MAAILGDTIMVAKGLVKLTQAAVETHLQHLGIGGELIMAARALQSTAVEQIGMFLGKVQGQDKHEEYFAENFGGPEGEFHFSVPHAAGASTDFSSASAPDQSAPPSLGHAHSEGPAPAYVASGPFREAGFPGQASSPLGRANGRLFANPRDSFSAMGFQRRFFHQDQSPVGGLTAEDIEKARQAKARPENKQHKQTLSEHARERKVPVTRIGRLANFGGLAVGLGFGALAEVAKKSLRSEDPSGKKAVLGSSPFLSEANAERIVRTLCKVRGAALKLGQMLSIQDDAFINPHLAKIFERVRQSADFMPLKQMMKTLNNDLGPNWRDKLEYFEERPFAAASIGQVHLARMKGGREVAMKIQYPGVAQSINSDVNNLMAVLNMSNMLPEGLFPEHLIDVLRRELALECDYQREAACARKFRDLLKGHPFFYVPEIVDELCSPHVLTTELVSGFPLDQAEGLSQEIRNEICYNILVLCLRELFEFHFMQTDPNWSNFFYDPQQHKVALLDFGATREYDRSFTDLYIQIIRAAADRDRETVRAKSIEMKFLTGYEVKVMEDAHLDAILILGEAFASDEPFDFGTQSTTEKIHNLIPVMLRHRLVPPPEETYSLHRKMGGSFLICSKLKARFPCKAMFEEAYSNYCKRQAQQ
UniProt O75208, sequence (O75208 whole entry, looked up): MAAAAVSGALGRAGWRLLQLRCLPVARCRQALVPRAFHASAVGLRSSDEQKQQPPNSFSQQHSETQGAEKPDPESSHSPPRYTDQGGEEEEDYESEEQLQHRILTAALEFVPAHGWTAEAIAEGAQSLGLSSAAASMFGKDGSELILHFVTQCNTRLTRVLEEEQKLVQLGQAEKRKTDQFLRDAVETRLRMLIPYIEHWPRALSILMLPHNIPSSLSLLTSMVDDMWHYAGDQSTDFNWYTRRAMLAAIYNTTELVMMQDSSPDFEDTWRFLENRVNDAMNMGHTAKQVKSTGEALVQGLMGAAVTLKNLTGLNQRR
UniProt Q6P3W2, sequence (Q6P3W2 whole entry, looked up): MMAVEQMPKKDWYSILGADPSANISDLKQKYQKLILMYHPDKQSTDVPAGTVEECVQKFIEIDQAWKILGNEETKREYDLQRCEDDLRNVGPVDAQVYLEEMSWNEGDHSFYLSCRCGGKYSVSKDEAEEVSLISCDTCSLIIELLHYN
UniProt P51790, sequence (P51790 whole entry, looked up): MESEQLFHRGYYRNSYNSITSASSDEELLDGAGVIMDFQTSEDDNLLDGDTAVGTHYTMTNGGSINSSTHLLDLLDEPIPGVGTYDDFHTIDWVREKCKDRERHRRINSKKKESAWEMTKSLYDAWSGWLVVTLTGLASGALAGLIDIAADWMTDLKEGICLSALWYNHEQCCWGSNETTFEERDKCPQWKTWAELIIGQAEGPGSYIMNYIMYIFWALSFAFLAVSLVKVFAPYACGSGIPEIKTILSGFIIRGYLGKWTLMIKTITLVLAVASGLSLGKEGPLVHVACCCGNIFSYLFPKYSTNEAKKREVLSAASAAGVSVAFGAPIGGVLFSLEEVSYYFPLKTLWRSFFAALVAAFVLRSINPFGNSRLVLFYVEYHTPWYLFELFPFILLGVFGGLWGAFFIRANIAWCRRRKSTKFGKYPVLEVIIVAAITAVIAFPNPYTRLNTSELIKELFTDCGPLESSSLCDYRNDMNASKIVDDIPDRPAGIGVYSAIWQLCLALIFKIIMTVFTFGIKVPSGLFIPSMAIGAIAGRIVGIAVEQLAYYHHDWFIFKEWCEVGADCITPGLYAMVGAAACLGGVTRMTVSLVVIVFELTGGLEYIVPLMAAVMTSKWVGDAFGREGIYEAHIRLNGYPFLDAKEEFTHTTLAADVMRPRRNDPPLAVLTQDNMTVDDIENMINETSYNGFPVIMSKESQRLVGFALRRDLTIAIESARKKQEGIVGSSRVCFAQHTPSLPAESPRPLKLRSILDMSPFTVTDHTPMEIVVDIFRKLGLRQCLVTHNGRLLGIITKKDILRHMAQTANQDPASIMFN
UniProt Q14203, sequence (Q14203 whole entry, looked up): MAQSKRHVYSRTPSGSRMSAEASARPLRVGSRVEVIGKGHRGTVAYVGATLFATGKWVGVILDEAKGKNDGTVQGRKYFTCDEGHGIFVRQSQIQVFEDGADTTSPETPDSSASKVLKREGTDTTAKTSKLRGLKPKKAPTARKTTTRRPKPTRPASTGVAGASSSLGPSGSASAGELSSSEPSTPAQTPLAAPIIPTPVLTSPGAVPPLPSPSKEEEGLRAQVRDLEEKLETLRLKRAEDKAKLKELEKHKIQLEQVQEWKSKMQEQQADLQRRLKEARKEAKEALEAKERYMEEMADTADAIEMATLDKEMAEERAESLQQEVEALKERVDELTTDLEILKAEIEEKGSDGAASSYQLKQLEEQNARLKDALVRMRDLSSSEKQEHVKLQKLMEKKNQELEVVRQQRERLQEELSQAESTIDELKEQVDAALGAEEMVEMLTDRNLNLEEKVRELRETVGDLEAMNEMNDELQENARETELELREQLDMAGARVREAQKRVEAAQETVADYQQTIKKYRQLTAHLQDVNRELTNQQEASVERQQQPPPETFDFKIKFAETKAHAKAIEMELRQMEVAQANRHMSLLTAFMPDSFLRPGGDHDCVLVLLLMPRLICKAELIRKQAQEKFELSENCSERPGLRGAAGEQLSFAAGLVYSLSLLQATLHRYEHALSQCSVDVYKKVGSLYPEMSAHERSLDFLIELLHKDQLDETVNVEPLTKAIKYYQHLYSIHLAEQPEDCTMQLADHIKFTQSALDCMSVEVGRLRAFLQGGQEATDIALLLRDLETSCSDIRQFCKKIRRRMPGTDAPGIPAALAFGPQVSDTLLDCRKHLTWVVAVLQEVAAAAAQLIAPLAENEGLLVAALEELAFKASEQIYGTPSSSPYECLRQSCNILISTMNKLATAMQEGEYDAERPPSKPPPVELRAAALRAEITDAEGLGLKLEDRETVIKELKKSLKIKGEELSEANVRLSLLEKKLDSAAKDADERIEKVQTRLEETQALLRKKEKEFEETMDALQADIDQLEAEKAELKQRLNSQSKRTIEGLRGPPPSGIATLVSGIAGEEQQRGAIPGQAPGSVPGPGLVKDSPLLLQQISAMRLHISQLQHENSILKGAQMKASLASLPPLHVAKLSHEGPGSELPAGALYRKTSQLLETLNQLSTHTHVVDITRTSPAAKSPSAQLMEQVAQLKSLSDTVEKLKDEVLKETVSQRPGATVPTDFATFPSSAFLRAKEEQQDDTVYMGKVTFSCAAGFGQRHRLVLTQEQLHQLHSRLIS
UniProt Q9UP83, sequence (Q9UP83 whole entry, looked up): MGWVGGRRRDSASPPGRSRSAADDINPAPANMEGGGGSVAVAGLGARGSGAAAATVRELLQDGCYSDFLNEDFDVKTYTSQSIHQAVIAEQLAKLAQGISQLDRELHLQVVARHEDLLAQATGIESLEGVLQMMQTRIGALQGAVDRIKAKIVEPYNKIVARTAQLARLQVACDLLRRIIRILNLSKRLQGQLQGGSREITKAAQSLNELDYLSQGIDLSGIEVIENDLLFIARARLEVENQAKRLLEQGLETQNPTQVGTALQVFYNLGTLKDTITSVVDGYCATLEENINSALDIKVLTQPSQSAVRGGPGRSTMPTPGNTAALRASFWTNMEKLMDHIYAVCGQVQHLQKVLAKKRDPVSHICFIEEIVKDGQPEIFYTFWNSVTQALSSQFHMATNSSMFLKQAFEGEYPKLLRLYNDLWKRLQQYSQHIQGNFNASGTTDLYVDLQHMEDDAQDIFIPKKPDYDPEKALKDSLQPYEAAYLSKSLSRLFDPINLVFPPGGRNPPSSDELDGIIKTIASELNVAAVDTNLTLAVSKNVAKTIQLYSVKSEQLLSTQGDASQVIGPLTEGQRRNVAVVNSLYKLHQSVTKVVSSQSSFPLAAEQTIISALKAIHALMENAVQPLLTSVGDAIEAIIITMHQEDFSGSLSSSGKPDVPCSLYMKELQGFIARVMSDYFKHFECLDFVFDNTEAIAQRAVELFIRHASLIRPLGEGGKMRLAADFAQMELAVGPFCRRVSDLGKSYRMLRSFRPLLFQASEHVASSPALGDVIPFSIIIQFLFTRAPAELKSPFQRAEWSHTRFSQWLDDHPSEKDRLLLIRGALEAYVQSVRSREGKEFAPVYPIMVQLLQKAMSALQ
UniProt Q9BW66, sequence (Q9BW66 whole entry, looked up): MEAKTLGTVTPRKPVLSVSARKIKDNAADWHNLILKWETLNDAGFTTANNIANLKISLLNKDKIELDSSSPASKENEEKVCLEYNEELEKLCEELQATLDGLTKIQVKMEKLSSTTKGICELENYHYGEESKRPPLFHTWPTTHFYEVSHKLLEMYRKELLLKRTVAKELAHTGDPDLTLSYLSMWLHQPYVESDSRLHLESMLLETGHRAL

log2 fold change, inactive:
DHFR (UniProt P00374) 0.01
COG4 (UniProt Q9H9E3) 0.079
COASY isoform 2 (UniProt Q13057) -0.012
DDX4 (UniProt Q9NQI0) -0.047
COG5 isoform 2 (UniProt Q9UP83) -0.025
COX7B (UniProt P24311) -0.022
CSNK1A1 (UniProt P48729) 0.081
DLG3 isoform 2 (UniProt Q92796) -0.089
CUX1 isoform 2 (UniProt Q13948) 0.067
DCTN1 isoform 4 (UniProt Q14203) 0.078
DDAH1 (UniProt O94760) 0
CSNK1G3 (UniProt Q9Y6M4) 0.018
CUX1 isoform 3 (UniProt P39880) 0
CINP isoform 3 (UniProt Q9BW66) 0.003
CNNM2 (UniProt Q9H8M5) -0.048
CNTN4 (UniProt Q8IWV2) -0.193
DNAJC24 (UniProt Q6P3W2) 0.037
DNAH10 (UniProt Q8IVF4) -0.04
COQ8A (UniProt Q8NI60) 0.145
CNOT4 isoform 9 (UniProt O95628) 0.037
CKS1B (UniProt P61024) 0.04
DDB2 (UniProt Q92466) 0.079
DIAPH1 (UniProt O60610) 0.003
COQ9 (UniProt O75208) -0.021
DPY19L3 (UniProt Q6ZPD9) 0
CSNK1D (UniProt P48730) 0.041
DOCK10 (UniProt Q96BY6) 0.067
DEF6 (UniProt Q9H4E7) 0.019
CNIH4 (UniProt Q9P003) 0.06
CLCN3 (UniProt P51790) 0.05
DIAPH1 (UniProt H9KV28) 0.054
CUEDC2 (UniProt Q9H467) 0.006
CLASP2 (UniProt O75122) 0.058
